These results are taken from ChEMBL document CHEMBL5308504, “Tm Shift (DSF) assay results for EUbOPEN Chemogenomics Library” (2023).

Where “and” joins values, the source holds several entries; their conditions need not be identical. Equal values may be shown once.

Conditions in all cases: Compound concentration 20.0 uM, Protein concentration 2.0 uM, Result type QC Liability
Test [1] has as its target Tyrosine-protein kinase ABL1 (Homo sapiens) (UniProt P00519).
In test [2] the target is Cyclin-dependent kinase 2 (Homo sapiens) (UniProt P24941).
Test [3] concerns the target Casein kinase I isoform delta (Homo sapiens) (UniProt P48730).
Test [4] deals with Glycogen synthase kinase-3 beta (Homo sapiens) (UniProt P49841).
Test [5] concerns the target Mitogen-activated protein kinase 1 (Homo sapiens) (UniProt P28482).
The target in test [6] is T1, Aurora kinase A (Homo sapiens) (UniProt O14965).
T1 sequence (whole entry): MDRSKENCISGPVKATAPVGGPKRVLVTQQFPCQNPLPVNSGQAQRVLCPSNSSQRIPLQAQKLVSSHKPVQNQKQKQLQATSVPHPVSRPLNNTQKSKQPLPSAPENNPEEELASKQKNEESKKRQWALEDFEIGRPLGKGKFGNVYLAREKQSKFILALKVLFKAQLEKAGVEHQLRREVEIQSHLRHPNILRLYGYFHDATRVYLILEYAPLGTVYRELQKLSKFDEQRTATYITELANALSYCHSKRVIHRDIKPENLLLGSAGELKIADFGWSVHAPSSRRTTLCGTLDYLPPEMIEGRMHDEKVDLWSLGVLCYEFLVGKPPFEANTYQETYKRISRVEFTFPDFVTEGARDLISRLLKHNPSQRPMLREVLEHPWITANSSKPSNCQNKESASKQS

Chain of Glycogen synthase kinase-3 beta (Homo sapiens) (P49841 whole entry, looked up): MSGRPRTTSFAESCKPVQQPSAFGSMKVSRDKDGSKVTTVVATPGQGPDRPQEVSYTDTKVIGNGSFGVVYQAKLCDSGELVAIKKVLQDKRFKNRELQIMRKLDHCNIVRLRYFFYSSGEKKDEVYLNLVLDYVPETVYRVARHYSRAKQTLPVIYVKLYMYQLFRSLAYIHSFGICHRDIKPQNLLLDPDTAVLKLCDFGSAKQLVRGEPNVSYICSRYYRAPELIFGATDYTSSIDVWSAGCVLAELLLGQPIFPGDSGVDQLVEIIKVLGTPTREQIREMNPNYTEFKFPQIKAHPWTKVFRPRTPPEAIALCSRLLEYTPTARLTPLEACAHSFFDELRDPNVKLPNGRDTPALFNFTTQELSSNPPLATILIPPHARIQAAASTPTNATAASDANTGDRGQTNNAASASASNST
Chain of Casein kinase I isoform delta (Homo sapiens) (P48730 whole entry, looked up, canonical isoform): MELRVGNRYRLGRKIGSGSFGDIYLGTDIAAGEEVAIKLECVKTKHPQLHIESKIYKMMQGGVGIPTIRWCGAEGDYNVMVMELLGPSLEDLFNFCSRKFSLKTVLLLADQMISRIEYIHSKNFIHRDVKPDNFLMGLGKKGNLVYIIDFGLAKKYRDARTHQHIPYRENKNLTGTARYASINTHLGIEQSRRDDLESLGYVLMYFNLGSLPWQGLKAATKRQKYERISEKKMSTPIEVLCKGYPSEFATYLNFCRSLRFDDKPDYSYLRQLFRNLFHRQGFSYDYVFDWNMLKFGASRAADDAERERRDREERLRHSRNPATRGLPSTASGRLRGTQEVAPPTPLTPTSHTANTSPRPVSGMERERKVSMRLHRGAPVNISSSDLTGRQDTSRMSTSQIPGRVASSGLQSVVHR
Chain of Tyrosine-protein kinase ABL1 (Homo sapiens) (P00519 whole entry): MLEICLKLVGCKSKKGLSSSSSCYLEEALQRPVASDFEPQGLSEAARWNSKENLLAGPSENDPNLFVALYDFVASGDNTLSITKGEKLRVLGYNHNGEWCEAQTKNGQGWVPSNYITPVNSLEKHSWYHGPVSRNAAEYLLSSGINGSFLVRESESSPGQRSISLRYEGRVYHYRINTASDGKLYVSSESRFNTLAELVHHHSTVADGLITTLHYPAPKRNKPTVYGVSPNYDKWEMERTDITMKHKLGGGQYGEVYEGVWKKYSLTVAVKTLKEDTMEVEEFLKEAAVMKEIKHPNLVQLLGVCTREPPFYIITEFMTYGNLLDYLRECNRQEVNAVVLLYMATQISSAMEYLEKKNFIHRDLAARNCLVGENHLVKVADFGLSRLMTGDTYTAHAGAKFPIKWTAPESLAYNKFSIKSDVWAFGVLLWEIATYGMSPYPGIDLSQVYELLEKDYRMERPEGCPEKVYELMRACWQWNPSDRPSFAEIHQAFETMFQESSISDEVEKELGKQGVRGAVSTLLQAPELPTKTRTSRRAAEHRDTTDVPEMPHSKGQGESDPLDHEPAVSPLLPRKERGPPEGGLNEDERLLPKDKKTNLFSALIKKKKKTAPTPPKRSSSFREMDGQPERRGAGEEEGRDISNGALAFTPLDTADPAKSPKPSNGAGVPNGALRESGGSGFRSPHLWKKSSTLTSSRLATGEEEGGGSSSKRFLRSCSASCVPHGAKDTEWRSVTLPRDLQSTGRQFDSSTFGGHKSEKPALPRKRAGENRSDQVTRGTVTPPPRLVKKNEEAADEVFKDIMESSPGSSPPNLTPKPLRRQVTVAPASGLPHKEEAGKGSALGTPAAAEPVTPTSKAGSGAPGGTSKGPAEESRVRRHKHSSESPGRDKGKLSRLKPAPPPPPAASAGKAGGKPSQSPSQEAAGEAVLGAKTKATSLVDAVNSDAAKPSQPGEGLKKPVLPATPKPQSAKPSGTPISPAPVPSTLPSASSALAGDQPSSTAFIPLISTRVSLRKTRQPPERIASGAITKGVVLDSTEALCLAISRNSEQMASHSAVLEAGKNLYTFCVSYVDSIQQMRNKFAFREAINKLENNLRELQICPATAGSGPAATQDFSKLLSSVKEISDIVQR
Chain of Mitogen-activated protein kinase 1 (Homo sapiens) (P28482 whole entry): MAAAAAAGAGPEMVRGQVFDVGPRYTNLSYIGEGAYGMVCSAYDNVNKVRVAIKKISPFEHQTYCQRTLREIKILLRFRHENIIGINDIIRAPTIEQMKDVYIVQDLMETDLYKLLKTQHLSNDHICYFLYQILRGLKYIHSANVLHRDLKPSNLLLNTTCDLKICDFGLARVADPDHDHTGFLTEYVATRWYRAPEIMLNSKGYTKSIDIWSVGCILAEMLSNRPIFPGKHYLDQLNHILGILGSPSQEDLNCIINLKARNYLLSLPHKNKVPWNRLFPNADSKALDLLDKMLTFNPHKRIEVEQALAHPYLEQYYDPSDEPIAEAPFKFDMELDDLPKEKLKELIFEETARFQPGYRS

As for `Cc1cc(S(=O)(=O)N2CC(C)(C)c3cc(-c4ccc(C(F)(F)F)cc4)ccc32)ccc1OCC(=O)O`, the ΔTm (usually the shift of the melting midpoint relative to a reference) in test [1] was 0 °C; in test [2] it was -2.88 °C; in test [3], -0.16 °C; in test [4] it was -5.32 °C; in test [5], -9.76 °C; in test [6], -1.56 °C.
In the case of `O=C(O)Cc1cc(I)c(Oc2ccc(O)c(I)c2)c(I)c1`, the thermal shift (ΔTm) is -0.37 °C in test [1]; 0.49 °C in test [2]; 0.22 °C in test [3]; -0.68 °C in test [4]; -1.09 °C in test [5]; 3.86 °C in test [6].
Take `CCn1c(CNC(=O)c2ncc(C)nc2N)[n+](CC)c2ccc(C(=O)N(C)CCN(C)C)cc21`: the ΔTm in test [1] was 0.1 °C; in test [2], 0.39 °C; in test [3], 0.2 °C; in test [4] it was -0.02 °C; in test [5] it was 0.08 °C; in test [6], -0.29 °C.
For `Cn1c(C2(NC(=O)c3ccc(NCC4CCCCC4)nc3)CCC2)nc2ccc(/C=C/C(=O)O)cc21`, the ΔTm in test [1] is 0.22 °C; in test [2], 0.23 °C; in test [3] it was 0.38 °C; in test [4], -1.07 °C; in test [5], 0.02 °C; in test [6], 0.04 °C.
`NC(=O)OC[C@H](NC(=O)Cn1nc(-c2ccc(Cl)cc2)n(C[C@H](O)C(F)(F)F)c1=O)c1cccc(C(F)(F)F)c1`: the ΔTm in test [1] was found to be 1.4 °C; in test [2], 1.62 °C; in test [3], 0.82 °C; in test [4] it was 2.1 °C; in test [5] it was 1.35 °C; in test [6] it was 0.82 °C.
On to `COc1cc2ncnc(Nc3ccc4c(cnn4Cc4ccccc4)c3)c2cc1OC`, for which the ΔTm is -2.25 °C in test [1]; -2.73 °C in test [2]; 0.02 °C in test [3]; -2.74 °C in test [4]; -0.38 °C in test [5]; 0.63 °C in test [6].
On to `COc1cc2nc(C)nc(NC3(c4ccccc4)CC3)c2cc1OC`, for which the ΔTm is 0.57 °C in test [1]; 0.41 °C in test [2]; 0.15 °C in test [3]; -0.3 °C in test [4]; 0.33 °C in test [5]; 0.65 °C in test [6].
For `O=C(Nc1ccc(N2CCC(C(=O)N3CCOCC3)CC2)cc1)c1cnc(Oc2ccccc2)nc1`, the ΔTm in test [1] was 0.2 °C; in test [2] it was 0.87 °C; in test [3], 0.06 °C; in test [4] it was -0.13 °C; in test [5] it was 0.13 °C; in test [6], -0.24 °C.
With `CC(C)NC(=O)[C@H]1CCC[C@H]1Nc1nc(Nc2ccc(CN(C)C)cc2)ncc1Br`, the ΔTm was 6.63 °C in test [1]; 1.87 °C in test [2]; 0.87 °C in test [3]; 0.23 °C in test [4]; 1.81 °C in test [5]; 14.5 °C in test [6].
For `O=c1cc(C2CCNCC2)n2nc3cccc(Cl)c3c2[nH]1`, the ΔTm is 0.46 °C in test [1]; -0.11 °C in test [2]; 0.7 °C in test [3]; 0.46 °C in test [4]; 0 °C in test [5]; -0.12 °C in test [6].
Consider `CN1CCN(c2ccc(/C=C(\C#N)c3ccccc3Br)cc2)CC1`, for which the shift in melting temperature (ΔTm) in test [1] is -0.04 °C; in test [2] it was 0.19 °C; in test [3], 0.85 °C; in test [4], -0.47 °C; in test [5], 0.11 °C; in test [6], -1.83 °C.
With `NC1(c2ccc(-c3nc4c(O)ccnn4c3-c3ccccc3)cc2)CCC1`, the ΔTm is 0.22 °C in test [1]; -0.34 °C in test [2]; 0.07 °C in test [3]; -0.72 °C in test [4]; 0.46 °C in test [5]; 0.43 °C in test [6].
`Cc1nc2cccnc2n2c(-c3cc([C@@]4(O)CCCOC4)ccc3Cl)nnc12`: the ΔTm was -0.53 °C in test [1]; 0.88 °C in test [2]; 0.26 °C in test [3]; -0.63 °C in test [4]; 0 °C in test [5]; -0.06 °C in test [6].
On to `CC1(C)C[C@@H]1C(=O)N/C(=C\CCCCSC[C@H](N)C(=O)O)C(=O)O`, for which the ΔTm in test [1] was 0.34 °C; in test [2] it was 0.8 °C; in test [3], -0.09 °C; in test [4], 0.21 °C; in test [5], -0.39 °C; in test [6], -0.41 °C.
With `Cc1ncsc1-c1ccc(CNC(=O)[C@@H]2C[C@@H](O)CN2C(=O)[C@@H](NC(=O)C2(F)CC2)C(C)(C)C)c(OCCOc2ccc(CN3CCN(c4cc(-c5ccccc5O)nnc4N)CC3)cc2)c1`, the ΔTm in test [1] is 0.25 °C; in test [2], 4.72 °C; in test [3], 2.6 °C; in test [4], 9.47 °C; in test [5] it was -1.54 °C; in test [6], 3.64 °C.
Turning to `CN(C)C(=O)c1sc2nc(N3CCC(S(C)(=O)=O)CC3)cc(C(F)(F)F)c2c1N`, the ΔTm in test [1] was -0.62 °C and 1 °C; in test [2] it was 0.58 °C and 0.19 °C; in test [3], 0.2 °C and 0.17 °C; in test [4], -0.24 °C and -0.54 °C; in test [5] it was -0.76 °C and 0.56 °C; in test [6] it was -0.67 °C and 0 °C.
On to `CN1C(=O)[C@@H](NC(=O)c2cc(Cc3ccccc3)on2)COc2ccccc21`, for which the ΔTm was -2.16 °C in test [1]; -0.24 °C in test [2]; -4.18 °C in test [3]; -4.43 °C in test [4]; -1.79 °C in test [5]; -1.24 °C in test [6].
With `CNC(=O)c1cc(C(=O)N[C@H]2[C@@H]3COC[C@@H]32)cc2c1O[C@@H](CF)[C@@H]2c1ccccc1`, the ΔTm was -0.03 °C in test [1]; 0.5 °C in test [2]; 0.22 °C in test [3]; -0.96 °C in test [4]; 0.58 °C in test [5]; -0.12 °C in test [6].
Take `C=CC(=O)Nc1cccc(C(=O)Nc2ccc(Nc3cc(-c4c(-c5ccc(F)cc5)nc(SC)n4C)ccn3)cc2)c1`: the ΔTm is 2.33 °C in test [1]; -0.01 °C in test [2]; 3.17 °C in test [3]; -0.32 °C in test [4]; 0.35 °C in test [5]; 1.08 °C in test [6].
Regarding `Cc1cc(Cn2c(N3CC4(CNC4)C3)nc3c(N4CCN(C)CC4)cc(Cl)cc32)cc(C)c1F`, the ΔTm in test [1] turned out to be 0.24 °C; in test [2] it was 0.83 °C; in test [3], 0.19 °C; in test [4], 0.34 °C; in test [5], 0.58 °C; in test [6] it was 0.07 °C.
With `Cc1c(NC(=O)c2ccc(C(C)(C)C)cc2)cccc1-c1cn(C)c(=O)c(Nc2ccc(C(=O)N3CCOCC3)cc2)n1`, the ΔTm was 0.18 °C in test [1]; -0.38 °C in test [2]; 0.35 °C in test [3]; -2.28 °C in test [4]; -1.15 °C in test [5]; 1.86 °C in test [6].
